According to PubChem BioAssay AID2562 (National Center for Advancing Translational Sciences (NCATS), 2010):
Results filed as inconclusive are left out. Calls of active or inactive are those of the source. The call rests on the fitted dose curve; in most records, active means well fitted curve in the direction sought with a large enough effect; inconclusive means small, poorly fitted or top-dose-only effect, or effect the other way, or another doubt; inactive means no such curve, though single readings can be large or run the other way.

Biological target: Pyruvate kinase PKLR (Homo sapiens) (UniProt P30613)
Sequence (P30613 whole entry, looked up): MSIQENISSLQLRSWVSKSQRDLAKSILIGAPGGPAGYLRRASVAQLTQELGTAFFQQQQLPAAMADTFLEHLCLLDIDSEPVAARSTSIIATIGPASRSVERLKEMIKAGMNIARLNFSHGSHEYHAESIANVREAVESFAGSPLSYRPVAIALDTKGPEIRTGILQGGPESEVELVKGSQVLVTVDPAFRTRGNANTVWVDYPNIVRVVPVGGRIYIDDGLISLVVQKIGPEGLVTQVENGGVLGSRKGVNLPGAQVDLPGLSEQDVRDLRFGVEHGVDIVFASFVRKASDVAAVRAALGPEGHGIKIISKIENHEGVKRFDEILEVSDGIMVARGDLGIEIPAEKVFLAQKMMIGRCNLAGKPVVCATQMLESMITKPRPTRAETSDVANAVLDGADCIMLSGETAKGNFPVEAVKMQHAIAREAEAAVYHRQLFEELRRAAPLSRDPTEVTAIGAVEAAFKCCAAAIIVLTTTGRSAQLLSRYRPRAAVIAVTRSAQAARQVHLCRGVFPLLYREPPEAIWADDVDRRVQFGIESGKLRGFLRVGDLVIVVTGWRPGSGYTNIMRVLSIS
Experiment: Secondary LDH Assay for Activators of Human Reticulocyte Pyruvate Kinase: for Probe SAR
Settings: purified hPK-R, LDH-coupled NADH fluorescence kinetic; series mostly up to 58.4 µM
Source text: NIH Chemical Genomics Center [NCGC] Wael M. Rabeh, Lyudmila Nedyalkova and Hee-Wan Park [Structural Genomics Consortium, 100 College St. Toronto, Ontario, Canada] NCGC Assay Overview: Human pyruvate kinase reticulocyte (hPK-R) enzyme was supplied as a highly purified (>95% pure) preparation from Structural Genomics Consortium in Toronto (Ontario, Canada) and a secondary assay was used to evaluate compounds. This assay couples the formation of pyruvate from hPK-R using lactate dehydrogenase (LDH) and NADH. The depletion of NADH is followed in a fluorescent-based kinetic assay that follows the formation of pyruvate to lactate, as catalyzed LDH. Pyruvate kinase substrates, PEP and ADP, were present in the assay at 0.1 mM and 4 mM respectively. In this kinetic assay initial rates were determined by following the fluorescence of NADH depletion.
NCGC Assay Protocol Summary: Three uL of substrate mix (final concentration, 50 mM Tris-Cl pH 8.0, 200 mM KCl, 15 mM MgCl2, 0.1 mM PEP, 4.0 mM ADP, and 0.2 mM NADH) was dispensed into black-solid 1536 well plates. 23 nL of compounds were delivered by a pin tool and 1 uL of enzyme mix (final concentrations, 10 nM hPK-R and 1 uM of LDH) was added. Plates were immediately placed in ViewLux (Perkin Elmer) and NADH fluorescence was determined at 30 second exposure intervals for between 3 and 6 minutes. Data were normalized to the uninhibited and EC100 activation using known activators such as fructose-bis-phosphate.

Potency, inactive:
COc1ccccc1NS(=O)(=O)c1ccc2c(c1)CCC(=O)N2
Nc1cccc(S(=O)(=O)N2CCCN(S(=O)(=O)c3ccc4c(c3)OCCO4)CC2)c1
Cc1ccc(NS(=O)(=O)c2ccc3c(c2)CC(=O)N3C)cc1C
Cc1ccc(NS(=O)(=O)c2ccc(-c3ccccc3)cc2)cc1C
Cc1ccc(N2C(=O)c3ccccc3C2=O)c(C)c1
Cc1cccc(NS(=O)(=O)c2ccc3c(c2)CCC(=O)N3)c1
CNc1cccc(S(=O)(=O)N2CCN(S(=O)(=O)c3ccc4c(c3)OCCO4)CC2)c1
COc1cccc(Cn2ncc3c4sc(SC)cc4n(C)c3c2=O)c1
O=C1c2ccccc2C(=O)N1c1noc2ccccc12
O=C1CCc2cc(S(=O)(=O)Nc3cccc4ccccc34)ccc2N1
O=C1CCc2cc(S(=O)(=O)Nc3ccc4c(c3)OCCO4)ccc2N1
Cc1ccc(NS(=O)(=O)c2cc3c(cc2N(C)C)NC(=O)CC3)cc1C
CCCCN1C(=O)c2ccccc2C1=O
O=C1CCc2cc(S(=O)(=O)Nc3ccccc3Cl)ccc2N1
O=C1CCc2cc(S(=O)(=O)Nc3ccccc3F)ccc2N1
COc1cccc(Cn2ncc3c4sc(S(C)=O)cc4n(C)c3c2=O)c1 (stereo not given)
Cc1ccc(NS(=O)(=O)c2cc3c(cc2Cl)CCC(=O)N3)cc1C
O=C1CCc2cc(S(=O)(=O)NCc3ccccc3)ccc2N1
Fc1ccccc1-c1ccc(-c2nc3ccc(Cl)cn3c2Nc2ccc(Cl)cc2)o1
Cc1ccccc1Nc1c(-c2ccc(Cl)s2)nc2ccccn12
O=C1c2ccccc2C(=O)N1c1ccccc1O
Cc1ccc(C)c(OC2=NS(=O)(=O)c3ccccc32)c1
COc1ccc(S(=O)(=O)Nc2ccc(C)c(C)c2)cc1
O=C1CCc2cc(S(=O)(=O)Nc3cccc(Cl)c3)ccc2N1
Cc1ccc(NS(=O)(=O)c2ccc3c(c2)CCC(C)(C)O3)cc1C
Cc1ccc2nc(-c3ccc(C)o3)c(Nc3ccc4c(c3)OCO4)n2c1
O=C1CCc2cc(S(=O)(=O)Nc3ccccc3-c3ccccc3)ccc2N1
O=C1CCc2cc(S(=O)(=O)Nc3ccc(F)cc3)ccc2N1
Cc1ccc(NS(=O)(=O)c2cc3c(cc2N2CCCCC2)NC(=O)CC3)cc1C
O=C1CCc2cc(S(=O)(=O)Nc3cccnc3)ccc2N1
O=C1c2ccccc2C(=O)N1c1cccnc1
O=C1CCc2cc(S(=O)(=O)Nc3ccccn3)ccc2N1
O=C1c2ccccc2C(=O)N1c1cccc2ncccc12
O=C1CCc2cc(S(=O)(=O)Nc3ccc4ccccc4c3)ccc2N1
Cc1ccc(NS(=O)(=O)c2cccc(F)c2)cc1C
Cc1ccc(NS(=O)(=O)c2ccc3c(c2)CC(=O)N3)cc1C
O=S(=O)(c1ccc2c(c1)OCCO2)N1CCN(S(=O)(=O)c2c(F)cccc2F)CC1
O=C1c2ccccc2C(=O)N1c1ccccn1
Cc1ccc(NC(=O)c2ccc3c(c2)CCC(=O)N3)cc1C
CC(=O)N1c2ccc(S(=O)(=O)Nc3ccc(C)c(C)c3)cc2CC1C (stereo not given)
